Measured values published in PubChem BioAssay.
Calls of active or inactive are those of the source.

Experiments:
[1] = tested on: PRMT1 (protein arginine N-methyltransferase 1); test: small molecules binding arginine methyltransferase PRMT1 – biochemical, small-molecule microarray, 635 nm fluorescence, primary screen (AID 1088); settings: higher = more signal;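 further: binding of Prmt1 protein to compounds spotted on small-molecule microarray slides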
[2] = growth effects on S. cerevisiae YJM789 – YJM789 clinical isolate, OD600, 24 h, basal, primary screen (AID 1089); settings: higher = more signal, called active from +8 up or from −8 down;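 further: growth of clinical yeast isolate S. cerevisiae YJM 789 seeded 1000 cells per well; test concentration not given here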
[3] = S. pombe growth modifiers, basal conditions – strain 972, OD600, 24 h, no modulator, primary screen (AID 1090);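 further: basal condition with compound alone and no growth modifier present; test concentration not given here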; settings: S. pombe 972 growth, higher = more signal, called active from +8 up or from −8 down
[4] = budding yeast growth modifiers under rapamycin – strain BY4716, OD600, 96 h, primary screen (AID 1091); further: test concentration not given here; settings: S. cerevisiae BY4716 + rapamycin, higher = more signal, called active from +8 up or from −8 down
[5] = molecular target: Torsin-1A-interacting protein 2 (Homo sapiens) (UniProt Q8NFQ8); test: small molecules binding lysate-expressed LULL1 – cell lysate, human LULL1 lysate, 635/667 nm fluorescence, primary screen (AID 1092); settings: small-molecule microarray, hLULL1 lysate binding, 635 nm fluorescence; higher = more signal;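 further: probe is lysate of COS7 cells overexpressing human LULL1; score merges per-feature 667 nm fluorescence with signal-to-noise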
[6] = optical density change of DRC41 E. coli – strain DRC41, OD650, 24 h, E. coli filamentation project, primary screen (AID 1093);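 further: MC1000 strain lacking acrAB efflux and sulA so SOS filamentation is blocked; test concentration not given here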; settings: E. coli DRC41 growth, higher = more signal, called active from +8 up or from −8 down
[7] = probe aLefty2 binding to arrayed compounds – biochemical, biotinylated probe, 635/667 nm fluorescence, primary screen (AID 1094); settings: small-molecule microarray, higher = more signal;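 further: score merges spot fluorescence near 667 nm with spot signal-to-noise ratio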
[8] = tested on: Noggin (protein binding on small-molecule microarray); test: small molecules binding Noggin protein – biochemical, 635/667 nm fluorescence, primary screen (AID 1095); settings: 635 nm fluorescence, higher = more signal;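 further: score merges 667 nm feature fluorescence with signal to noise over triplicate slides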
[9] = molecular target: Neurogenic locus notch homolog protein 3 (Homo sapiens) (UniProt Q9UM47); test: small molecules binding NOTCH3 protein – biochemical, 635/667 nm fluorescence, primary screen (AID 1096); settings: small-molecule microarray, 635 nm fluorescence, higher = more signal
[10] = probe aEGFR binding to arrayed compounds – biochemical, biotinylated probe, 635/667 nm fluorescence, primary screen (AID 1097); settings: small-molecule microarray, higher = more signal;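 further: probe is a biotinylated anti-EGFR antibody binding compounds printed on slides; score combines fluorescence near 667 nm and signal to noise of each spot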

Sequence of Torsin-1A-interacting protein 2 (Homo sapiens) (Q8NFQ8 whole entry, looked up): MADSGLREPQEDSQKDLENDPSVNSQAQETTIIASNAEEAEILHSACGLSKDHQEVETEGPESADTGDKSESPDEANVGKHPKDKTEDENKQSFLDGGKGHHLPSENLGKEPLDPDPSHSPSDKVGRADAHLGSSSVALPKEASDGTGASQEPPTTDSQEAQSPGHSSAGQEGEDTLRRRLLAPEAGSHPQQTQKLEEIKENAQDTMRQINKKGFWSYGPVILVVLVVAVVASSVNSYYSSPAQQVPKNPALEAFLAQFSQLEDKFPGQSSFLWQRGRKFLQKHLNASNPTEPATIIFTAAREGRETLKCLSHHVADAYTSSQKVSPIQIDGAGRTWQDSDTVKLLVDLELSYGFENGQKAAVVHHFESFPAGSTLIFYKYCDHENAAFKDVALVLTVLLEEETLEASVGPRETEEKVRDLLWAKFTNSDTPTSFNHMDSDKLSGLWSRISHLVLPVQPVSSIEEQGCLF
Sequence of Neurogenic locus notch homolog protein 3 (Homo sapiens) (Q9UM47 whole entry, looked up): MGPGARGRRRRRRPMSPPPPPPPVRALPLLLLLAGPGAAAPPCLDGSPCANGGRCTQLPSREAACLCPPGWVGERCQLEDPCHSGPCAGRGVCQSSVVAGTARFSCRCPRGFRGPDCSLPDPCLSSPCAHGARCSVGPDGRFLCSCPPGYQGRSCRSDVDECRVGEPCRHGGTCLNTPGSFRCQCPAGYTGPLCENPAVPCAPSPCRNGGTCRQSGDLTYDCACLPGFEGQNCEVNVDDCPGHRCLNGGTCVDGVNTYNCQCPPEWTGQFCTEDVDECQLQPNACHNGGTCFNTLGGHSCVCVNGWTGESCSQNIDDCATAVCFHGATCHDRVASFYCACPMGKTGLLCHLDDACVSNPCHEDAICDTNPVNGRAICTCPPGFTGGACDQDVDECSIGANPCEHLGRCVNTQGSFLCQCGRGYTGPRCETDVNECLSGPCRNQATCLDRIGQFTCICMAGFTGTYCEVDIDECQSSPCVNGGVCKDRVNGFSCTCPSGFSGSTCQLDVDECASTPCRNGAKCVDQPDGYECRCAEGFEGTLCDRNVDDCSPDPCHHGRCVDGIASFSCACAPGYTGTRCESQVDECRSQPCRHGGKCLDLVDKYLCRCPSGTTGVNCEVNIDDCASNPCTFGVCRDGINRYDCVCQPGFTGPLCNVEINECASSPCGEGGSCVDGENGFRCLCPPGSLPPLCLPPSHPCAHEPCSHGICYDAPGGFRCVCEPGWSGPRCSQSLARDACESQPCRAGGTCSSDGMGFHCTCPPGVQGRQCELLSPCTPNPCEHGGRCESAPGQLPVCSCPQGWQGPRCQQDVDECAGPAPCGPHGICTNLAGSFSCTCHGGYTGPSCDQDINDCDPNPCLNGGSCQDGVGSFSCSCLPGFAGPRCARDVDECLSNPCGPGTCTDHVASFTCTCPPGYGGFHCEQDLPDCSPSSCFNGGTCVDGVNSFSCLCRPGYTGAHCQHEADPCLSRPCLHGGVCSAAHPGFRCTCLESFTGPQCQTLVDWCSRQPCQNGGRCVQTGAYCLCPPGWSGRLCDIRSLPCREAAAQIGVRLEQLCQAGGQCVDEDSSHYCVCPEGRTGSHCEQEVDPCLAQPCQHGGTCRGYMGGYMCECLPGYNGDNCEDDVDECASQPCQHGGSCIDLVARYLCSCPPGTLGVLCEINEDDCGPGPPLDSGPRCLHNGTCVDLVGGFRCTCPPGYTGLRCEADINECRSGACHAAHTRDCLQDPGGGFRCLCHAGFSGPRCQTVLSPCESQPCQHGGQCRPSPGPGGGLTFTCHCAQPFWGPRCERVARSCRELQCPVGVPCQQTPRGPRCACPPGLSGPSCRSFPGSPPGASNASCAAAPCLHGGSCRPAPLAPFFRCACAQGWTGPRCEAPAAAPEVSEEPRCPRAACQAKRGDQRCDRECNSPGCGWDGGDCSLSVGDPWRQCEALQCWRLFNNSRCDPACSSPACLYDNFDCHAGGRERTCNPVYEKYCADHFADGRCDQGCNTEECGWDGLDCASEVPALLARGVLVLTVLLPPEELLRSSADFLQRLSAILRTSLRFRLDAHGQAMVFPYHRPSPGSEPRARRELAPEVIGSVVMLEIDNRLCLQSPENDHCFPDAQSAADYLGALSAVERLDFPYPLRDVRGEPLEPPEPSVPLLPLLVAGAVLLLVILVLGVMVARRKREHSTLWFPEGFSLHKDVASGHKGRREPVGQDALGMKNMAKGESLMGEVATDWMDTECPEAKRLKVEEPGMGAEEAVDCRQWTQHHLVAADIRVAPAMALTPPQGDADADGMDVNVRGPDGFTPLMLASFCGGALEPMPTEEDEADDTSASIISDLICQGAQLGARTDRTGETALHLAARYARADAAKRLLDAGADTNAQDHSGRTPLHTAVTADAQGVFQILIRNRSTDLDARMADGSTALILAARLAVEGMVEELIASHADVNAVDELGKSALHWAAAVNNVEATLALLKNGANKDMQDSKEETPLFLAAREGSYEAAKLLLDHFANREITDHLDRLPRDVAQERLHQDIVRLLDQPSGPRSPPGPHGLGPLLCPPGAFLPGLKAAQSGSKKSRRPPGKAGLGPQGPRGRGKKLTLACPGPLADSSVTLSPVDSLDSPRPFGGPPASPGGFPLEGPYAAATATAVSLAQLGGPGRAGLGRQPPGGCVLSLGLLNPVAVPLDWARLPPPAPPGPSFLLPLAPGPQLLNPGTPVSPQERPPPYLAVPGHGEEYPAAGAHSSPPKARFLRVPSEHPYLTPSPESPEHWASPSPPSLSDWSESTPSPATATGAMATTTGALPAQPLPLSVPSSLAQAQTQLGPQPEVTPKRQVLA

| Compound | composite z-score [1] | z-score [2] | z-score [3] | z-score [4] | composite z-score [5] | z-score [6] | composite z-score [7] | composite z-score [8] | composite z-score [9] | composite z-score [10] |
| --- | --- | --- | --- | --- | --- | --- | --- | --- | --- | --- |
| COc1cc2c(cc1O)C(c1cccs1)N(C)CC2 (stereo not given) | -0.414 | 0.213 (inactive) | 1.07 (inactive) | -2.13 (inactive) | -0.849 | 0.841 (inactive) | -0.0943 | -0.428 | -0.0102 | -0.151 |
| CCN(CC)c1ccc(N2CC=CC34O[C@@H]5C=CCCOC(=O)C5[C@H]3C(=O)N(CCCCCCO)[C@@H]4C2=O)cc1 (stereo not given in full) | -0.171 | -2.16 (inactive) | -0.431 (inactive) | -1.74 (inactive) | 2.94 | 2.49 (inactive) | -0.192 | -0.612 | -0.619 | -0.0493 |
| COC(=O)[C@@]1(Cc2ccc(OC)cc2)[C@H]2c3cc(C(=O)N(C)C)n(C)c3C[C@H]2CN1C(=O)c1ccccc1 | 1.4 | 0.116 (inactive) | -0.756 (inactive) | 9.05 (active) | 3.73 | -1.63 (inactive) | 0.654 | 0.727 | 1.02 | 0.382 |
| COc1ccc(C#Cc2ccc3c(c2)[C@]2(C(=O)N3)[C@H](c3ccccc3OCCO)N3[C@H](c4ccccc4)[C@H](c4ccccc4)OC(=O)[C@H]3[C@@H]2C(=O)Nc2nc3ccccc3s2)cc1 | 1.54 | 2.95 (inactive) | 1.47 (inactive) | 0.871 (inactive) | 1.95 | 0.0309 (inactive) | 0 | 0.785 | 1.09 | -0.0549 |
| CCOC(=O)C[C@H]1[C@H](OC(=O)c2ccccc2-c2ccccc2)[C@@H](NC(=O)CC(C)C)c2cc(OCCCO)ccc2N1C(=O)Cc1ccc(OC)cc1 | 0.395 | -0.454 (inactive) | 0.109 (inactive) | 0.146 (inactive) | 0.472 | -0.853 (inactive) | -0.103 | 0.356 | -0.23 | -0.111 |
| COC(=O)[C@@]1(Cc2ccc(F)cc2)[C@H]2c3cc(C(=O)N(C)C)n(Cc4ccc(Cl)c(C(F)(F)F)c4)c3C[C@H]2CN1C(=O)c1ccccc1 | 1.31 | 0.44 (inactive) | 1.29 (inactive) | 1.69 (inactive) | 3.62 | -0.824 (inactive) | 0.395 | -0.602 | 1.02 | 0.231 |
| COCCOC(=O)N1C(=O)[C@@]2(c3ccccc31)[C@H](c1ccccc1OCCO)N1[C@H](c3ccccc3)[C@H](c3ccccc3)OC(=O)[C@H]1[C@@H]2C(=O)N1CCN(c2ncccn2)CC1 | 1.54 | 1.68 (inactive) | 1.58 (inactive) | 8.88 (active) | 2.59 | 0.22 (inactive) | -0.0529 | 0.994 | 1.11 | -0.12 |
| C=CCNC(=O)[C@H]1[C@@H]2C(=O)O[C@@H](c3ccccc3)[C@@H](c3ccccc3)N2[C@@H](c2ccccc2OCCO)[C@]12C(=O)Nc1ccc(C#CCC(C(=O)OC)C(=O)OC)cc12 | 1.32 | 1.93 (inactive) | 2 (inactive) | 5.92 (inactive) | 3.25 | 0.587 (inactive) | 0.65 | 0.897 | 1.05 | 0.486 |
| CCC[C@@H]1C[C@@]1(CCC)[C@@H](NC(=O)c1ccccc1)c1cccc(Cl)c1 | 0.596 | 1.47 (inactive) | 1.52 (inactive) | 2.12 (inactive) | 3.23 | -0.452 (inactive) | 0.497 | 0.149 | 1.15 | 0.913 |
| C=CCOC(=O)[C@H]1[C@@H]2C(=O)O[C@@H](c3ccccc3)[C@@H](c3ccccc3)N2[C@@H](c2ccc(OCCOC(=O)[C@H]3C[C@H]4C(=O)N[C@@H](CCCCNC(C)=O)C(=O)N4[C@H]3c3cccc(OCCO)c3)cc2)[C@]12C(=O)Nc1ccccc12 | 1.55 | 0.17 (inactive) | 1.11 (inactive) | 2.59 (inactive) | 3.05 | 0.272 (inactive) | -0.0865 | 0.664 | 0.879 | -0.0996 |
| COCCOC(=O)N1C(=O)[C@@]2(c3cc(C#CCC(C(=O)OC)C(=O)OC)ccc31)[C@H](C(=O)Nc1nc3ccccc3s1)[C@H]1C(=O)O[C@H](c3ccccc3)[C@H](c3ccccc3)N1[C@@H]2c1ccccc1OCCO | 1.56 | 2.48 (inactive) | 2.08 (inactive) | 3.23 (inactive) | 2.78 | 0.374 (inactive) | -0.0171 | 0.133 | 1.11 | 0.0556 |
| C=CCNC(=O)[C@@H]1[C@H]2C(=O)O[C@H](c3ccccc3)[C@H](c3ccccc3)N2[C@H](c2ccc(OCCO)cc2)[C@@]12C(=O)Nc1ccc(C#CCC(C(=O)OC)C(=O)OC)cc12 | 1.53 | 1.87 (inactive) | 2.03 (inactive) | 3.83 (inactive) | 3.04 | 1.92 (inactive) | 0.0869 | 1.31 | 0.981 | -0.0466 |
| COc1ccc(-c2cc3c(c(-c4ccc(Oc5ccccc5)cc4)n2)[Si](C(C)C)(C(C)C)OC3)cn1 | 0.483 | 1.32 (inactive) | 0.955 (inactive) | 1.88 (inactive) | -0.166 | -0.984 (inactive) | -0.119 | 0.503 | 0.342 | -0.26 |
